This passage reports growth results from PubChem BioAssay (NCI).

What all share (assay): NCI-60 one-dose screen, 48 h (100 = growth as untreated, 0 = no growth, -100 = all killed)
Holding throughout (settings): 10 µM unless noted

The subject of experiment [1] is NCI-H23 lung.
The subject of experiment [2] is NCI-H226 lung.
Experiment [3] concerns NCI-H322M lung.
Experiment [4] concerns HOP-62 NSCLC.
For experiment [5], the system named is NCI-H460 lung.
The test system of experiment [6] is HOP-92 NSCLC.
Experiment [7] has as its system NCI-H522 lung.
In experiment [8] the test system is 786-0 renal.
Experiment [9] relates to COLO 205 colon.
Experiment [10] concerns DU-145 prostate.
Experiment [11] has as its system K-562 leukemia.
Experiment [12] has as its system MALME-3M melanoma.
Experiment [13] relates to MDA-MB-231 breast.
The subject of experiment [14] is RXF 393 renal.
The test system of experiment [15] is SF-268 CNS.
Experiment [16] relates to SF-295 CNS.
Experiment [17] has as its system SF-539 CNS.
Experiment [18] concerns UACC-257 melanoma.
Experiment [19] concerns M14 melanoma.
For experiment [20], the system named is A549/ATCC NSCLC.

Values joined by “and” are separate entries in the source; they are usually repeats but may differ in a detail not shown here. Equal entries are not always repeated. About 83,000 compounds went through this panel and 20% of them were active in at least one assay; those are over-represented in the sample as a whole.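 Activity criterion: percent growth below 10, measured after cells in 96-well plates were exposed to a single compound concentration for 48 hours.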 Active and inactive are the calls of the source.

With `Cc1cc(O)c2c(c1)C(=O)c1cc(O)cc(O)c1C2=O`, the growth is 71% (inactive) and 91.7% (inactive) in experiment [1]; 84.8% (inactive) and 90.8% (inactive) in [2]; 94.6% (inactive) and 107% (inactive) in experiment [3]; 97.9% (inactive) and 78.1% (inactive) in experiment [4]; 98% (inactive) and 102% (inactive) in [5]; -3.28% (active) and 20.5% (inactive) in experiment [6]. Further, the growth in experiment [7] was 61% (inactive) and 78.8% (inactive); in experiment [8], 74.6% (inactive) and 83.3% (inactive); in experiment [9], 102% (inactive) and 96.7% (inactive); in [10], 87.2% (inactive) and 104% (inactive); in [11] it was 75.9% (inactive) and 87.9% (inactive); in experiment [12] it was 54.4% (inactive) and 94.1% (inactive). The growth is 78.7% (inactive) and 87.3% (inactive) in [13]; 90.7% (inactive) and 107% (inactive) in experiment [14]; 89.8% (inactive) and 97.6% (inactive) in [15]; 82.8% (inactive) and 94.9% (inactive) in [16]; 93.1% (inactive) and 86% (inactive) in experiment [17]; 84.8% (inactive) and 92.2% (inactive) in experiment [18]. For the same compound, in [19], the growth was 110% (inactive) and 93.6% (inactive).

As for `ClC/C=C/CSc1ncnc2nc[nH]c12`, the growth in [1] is 101% (inactive) and 102% (inactive); in experiment [2] it was 98.9% (inactive) and 123% (inactive); in [3], 110% (inactive); in [4], 91.9% (inactive) and 108% (inactive); in [5], 105% (inactive) and 106% (inactive); in experiment [6], 104% (inactive). The growth was 102% (inactive) and 77.3% (inactive) in experiment [7]; 101% (inactive) and 104% (inactive) in experiment [20]; 106% (inactive) and 102% (inactive) in experiment [8]; 109% (inactive) and 116% (inactive) in experiment [9]; 110% (inactive) and 116% (inactive) in experiment [10]; 82.1% (inactive) and 73.3% (inactive) in experiment [11]. The growth was 116% (inactive) and 95.9% (inactive) in experiment [12]; 109% (inactive) and 96.3% (inactive) in experiment [13]; 109% (inactive) and 141% (inactive) in [14]; 103% (inactive) and 119% (inactive) in [15]; 101% (inactive) and 117% (inactive) in experiment [16]; 101% (inactive) and 103% (inactive) in [17]. Moreover, the growth is 118% (inactive) and 104% (inactive) in experiment [18]; 104% (inactive) and 103% (inactive) in experiment [19].

With `O=[N+]([O-])c1ccccc1/C=N\Nc1ccccc1`, the growth was 75.3% (inactive) and 88.1% (inactive) in experiment [1]; 89.4% (inactive) and 97.8% (inactive) in experiment [2]; 86.5% (inactive) and 78.3% (inactive) in experiment [3]; 90% (inactive) and 90.6% (inactive) in [4]; 91.2% (inactive) and 97.4% (inactive) in experiment [5]; 72.2% (inactive) in [6]. Besides, the growth in experiment [7] is 68.2% (inactive) and 62.3% (inactive); in [8], 86.6% (inactive) and 101% (inactive); in experiment [9], 94.4% (inactive) and 105% (inactive); in experiment [10], 97.7% (inactive) and 103% (inactive); in experiment [11], 37.9% (inactive) and 40.2% (inactive); in [12] it was 98.7% (inactive) and 116% (inactive). The growth in experiment [13] was 74.1% (inactive) and 65% (inactive); in [14] it was 110% (inactive) and 105% (inactive); in experiment [15], 78.5% (inactive) and 89.5% (inactive); in experiment [16], 102% (inactive) and 76.9% (inactive); in experiment [17] it was 88.1% (inactive) and 106% (inactive); in experiment [18], 94.3% (inactive) and 103% (inactive). Further, the growth in experiment [19] was 50.1% (inactive) and 70.9% (inactive).

With `O=C1OC(Oc2ccc(Br)cc2)(c2ccccc2)c2ccccc21` (configuration not stated), the growth in experiment [1] was 91.1% (inactive) and 80.5% (inactive); in experiment [2], 75.6% (inactive) and 83.7% (inactive); in experiment [3], 99.3% (inactive) and 127% (inactive); in experiment [4], 113% (inactive) and 107% (inactive); in experiment [5] it was 91.3% (inactive) and 87.8% (inactive); in experiment [6] it was 95.7% (inactive) and 65.6% (inactive). Moreover, the growth in experiment [7] was 69% (inactive); in [8], 101% (inactive) and 73.2% (inactive); in [9] it was 105% (inactive) and 111% (inactive); in experiment [10] it was 97.1% (inactive) and 84.1% (inactive); in experiment [11], 70.1% (inactive); in [12], 89.5% (inactive). For the same compound, the growth in experiment [13] was 86.4% (inactive) and 107% (inactive); in experiment [14], 82.7% (inactive) and 82.3% (inactive); in experiment [15] it was 91.7% (inactive) and 76% (inactive); in experiment [16] it was 83.1% (inactive) and 82.3% (inactive); in experiment [17] it was 104% (inactive) and 98.5% (inactive); in [18] it was 88.5% (inactive) and 90.9% (inactive). In experiment [19], the growth is 96.4% (inactive) and 98.2% (inactive).

As to `CCOC(=O)C(CNc1ccccc1)C(=O)OCC`, the growth is 100% (inactive) in experiment [1]; 95.2% (inactive) in experiment [2]; 105% (inactive) in experiment [3]; 90.1% (inactive) in [4]; 103% (inactive) in experiment [5]; 85.6% (inactive) in experiment [6]. Moreover, the growth in [8] was 100% (inactive); in experiment [9] it was 106% (inactive); in [10] it was 109% (inactive); in experiment [11], 100% (inactive); in experiment [12], 115% (inactive); in experiment [13] it was 103% (inactive). The growth is 98.4% (inactive) in experiment [14]; 100% (inactive) in experiment [15]; 101% (inactive) in [16]; 101% (inactive) in experiment [17]; 109% (inactive) in experiment [19].

Consider `NC(=O)NO`, for which the growth was 102% (inactive) and 62.3% (inactive) in experiment [1]; 106% (inactive) and 74.1% (inactive) in experiment [2]; 107% (inactive) and 77.1% (inactive) in experiment [3]; 109% (inactive) and 73.2% (inactive) in [4]; 106% (inactive) and 62.3% (inactive) in [5]; 101% (inactive) and 60.6% (inactive) in experiment [6]. Moreover, the growth in [7] is 98.7% (inactive) and 82.7% (inactive); in experiment [20], 94.8% (inactive) and 53.4% (inactive); in [8] it was 103% (inactive) and 59.7% (inactive); in [9] it was 118% (inactive) and 87.4% (inactive); in experiment [10] it was 110% (inactive) and 56.7% (inactive); in experiment [11], 113% (inactive) and 77% (inactive). Besides, the growth in experiment [12] is 102% (inactive) and 57.8% (inactive); in [13], 98.8% (inactive) and 84.4% (inactive); in [14] it was 116% (inactive) and 25.5% (inactive); in [15], 102% (inactive) and 70.4% (inactive); in experiment [16], 99.4% (inactive) and 50.3% (inactive); in experiment [17], 104% (inactive) and 47.4% (inactive). Besides, the growth in [18] is 102% (inactive) and 44% (inactive); in experiment [19], 104% (inactive).

On to `Cc1ccc(NCSc2ccc(Cl)cc2)cc1`, for which the growth in experiment [1] is 80.7% (inactive) and 93.2% (inactive); in [2], 63.5% (inactive) and 103% (inactive); in experiment [3], 94.8% (inactive) and 94.6% (inactive); in experiment [4], 112% (inactive) and 87.8% (inactive); in [5] it was 82.7% (inactive) and 93.8% (inactive); in experiment [6] it was 63% (inactive). In addition, the growth in [7] is 29% (inactive) and 47.1% (inactive); in [8] it was 39.1% (inactive) and 53.7% (inactive); in [9], 81.6% (inactive) and 93.1% (inactive); in [10], 93.2% (inactive) and 95.4% (inactive); in experiment [11], 74.1% (inactive) and 80.2% (inactive); in [12], 115% (inactive) and 92.6% (inactive). The growth is 58.7% (inactive) and 59.7% (inactive) in experiment [13]; 100% (inactive) and 111% (inactive) in experiment [14]; 63.9% (inactive) and 57.2% (inactive) in [15]; 85.8% (inactive) in [16]; 65% (inactive) and 69.6% (inactive) in [17]; 70.7% (inactive) and 86.5% (inactive) in [18]. Further, the growth in [19] is 76% (inactive) and 89% (inactive).

As to `Cc1cccc(/C=C\C(=O)c2ccccc2)c1`, the growth in experiment [1] is 93.5% (inactive) and 101% (inactive); in experiment [2], 111% (inactive) and 95.5% (inactive); in [3] it was 97% (inactive) and 93.7% (inactive); in [4], 98.5% (inactive) and 111% (inactive); in experiment [5] it was 109% (inactive) and 100% (inactive); in [6], 81.3% (inactive). Besides, the growth is 95.3% (inactive) in experiment [7]; 79.7% (inactive) in [8]; 112% (inactive) and 114% (inactive) in experiment [9]; 99.9% (inactive) and 104% (inactive) in [10]; 67% (inactive) and 3.91% (active) in [11]; 91.5% (inactive) in [12]. Further, the growth in experiment [13] is 94% (inactive) and 110% (inactive); in [14], 118% (inactive) and 96.8% (inactive); in experiment [15], 105% (inactive) and 99.5% (inactive); in experiment [16], 116% (inactive) and 95.7% (inactive); in experiment [17], 112% (inactive) and 108% (inactive); in experiment [18], 102% (inactive) and 109% (inactive). The growth in [19] is 98.5% (inactive).
